Results reported in PubChem BioAssay (Tox21).
Records with an inconclusive call do not appear. Unmarked numbers belong to inactive results. Calls follow the shape of the dose curve; as a rule, active = well fitted cell-killing curve with a large enough effect in the repeat runs; inconclusive = weak or mixed curves, or effect the other way; inactive = flat fitted curve, though single readings scatter.

Test: qHTS RealTime-Glo MT Cell Viability Assay in HepG2 cells - 40 hour (AID 1224870); also: nearly all actives have a fitted effect of over 50% in size
Details: RealTime-Glo luminescence; series mostly up to 76.8 µM; activity change, negative = cytotoxic: at the top concentration
Summary of the method: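 HepG2 cells mixed with RealTime-Glo MT reagents (NanoLuc plus cell-permeant prosubstrate) were seeded at 600 cells/well, incubated 5 h at 37 C/5% CO2, then pinned with compounds in DMSO; nonlytic luminescence tracked viability during 40 h treatment.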
% is scaled to controls: 0 for no effect and ±100 for the full control effect.

Going from `C/C(=C(\CCOP(=O)(O)O)SC(=O)c1ccccc1)N(C=O)Cc1cnc(C)nc1N` to `Brc1c2ccccc2c(Br)c2ccccc12`, the activity change, negative = cytotoxic rises from -0.476% [at 6.97 µM] to 1.43% [at 6.97 µM].

`CN(C)c1ccc(/C=C/c2ccc([N+](=O)[O-])cc2)cc1` showed an activity change, negative = cytotoxic of -1.99% [at 6.97 µM].

First: CC1=CC=C(C(C)C)CC1
Second: CCC(C)O (configuration not stated)
The “activity change, negative = cytotoxic” value of the first is higher: -0.458% for the first, -1.08% for the second.

Compared with `COC(=O)c1ccc(I)cc1S(=O)(=O)NC(=O)Nc1nc(C)nc(OC)n1`, `COc1cc(Cl)ccc1Oc1ccc(Cl)cc1Cl` is higher in “activity change, negative = cytotoxic” value: -0.533% for the first, 1.11% for the second.

First: Brc1c2ccccc2cc2ccccc12
Second: Cc1cccc(Nc2ccccc2)c1
The “activity change, negative = cytotoxic” value of the first is lower: -3.21% for the first, -1.69% for the second.

Compared with `O=[N+]([O-])c1cccc(S(=O)(=O)O)c1`, `CCc1cc(C2=C(C(=O)O)N(c3ccccc3C(F)(F)F)S(=O)(=O)c3ccccc32)cc2c1OCO2` is higher in “activity change, negative = cytotoxic” value: -12.8% for the first, -0.522% for the second.

Compared with `CCCCCCc1ccc(-c2ccc(C#N)cc2)cc1`, `Cc1nn(C)c(Oc2ccccc2)c1/C=N/OCc1ccc(C(=O)OC(C)(C)C)cc1` is lower in “activity change, negative = cytotoxic” value: 0.116% for the first, -4.79% for the second.

Compared with `NCCCN1CCOCC1`, `CCCCCCCCCCCCN1CCCCCC1=O` is lower in “activity change, negative = cytotoxic” value: 0.191% for the first, -11.8% for the second.

Going from `CCCCC(CC)COC(=O)CCCCCCCCC(=O)OCC(CC)CCCC` (configuration not stated) to `S=C([S-])NCCNC(=S)[S-].[Mn+2]`, the “activity change, negative = cytotoxic” value falls from 0.729% to 0.388%.

Going from `C=C1C(=C/C=C2\CCC[C@]3(C)[C@@H]([C@H](C)/C=C/[C@@H](O)C4CC4)CC[C@@H]23)C[C@@H](O)C[C@@H]1O` to `C[C@H]1C[C@H]2[C@@H]3CCC4=CC(=O)C=C[C@]4(C)[C@@]3(Cl)[C@@H](O)C[C@]2(C)[C@@]1(O)C(=O)CO`, the “activity change, negative = cytotoxic” value rises from -12.1% [at 35.3 µM] to -8.11% [at 35.3 µM].

First: O[C@@H](COc1cccc2ncccc12)CN1CCN(C2c3ccccc3[C@@H]3[C@H](c4ccccc42)C3(F)F)CC1 (some centres not stated)
Second: CN(C)CCN(Cc1ccccc1)c1ccccn1
The “activity change, negative = cytotoxic” value of the first is lower: -24.2% [at 35.3 µM] for the first, -10.4% [at 35.3 µM] for the second.

First: CC(=O)NO
Second: CCCC(=O)Nc1ccc(O)c(C(C)=O)c1
The “activity change, negative = cytotoxic” value of the first is lower: -1.21% [at 35.3 µM] for the first, 2.2% [at 35.3 µM] for the second.

Going from `CCCCC(=O)OCC(=O)[C@H]1[C@H](C)C[C@H]2[C@@H]3C[C@H](F)C4=CC(=O)C=C[C@]4(C)[C@@]3(F)[C@@H](O)C[C@@]21C` to `CCCn1cnc2c1c(=O)n(CCCCC(C)=O)c(=O)n2C`, the “activity change, negative = cytotoxic” value rises from -0.743% [at 35.3 µM] to 1.35% [at 35.3 µM].

Going from `CCN(CC)c1ccc(C(=C2C=CC(=[N+](CC)CC)C=C2)c2cc(S(=O)(=O)O)ccc2S(=O)(=O)[O-])cc1` to `CCCCCCOC(=O)NC(=N)c1ccc(NCc2nc3cc(C(=O)N(CCC(=O)OCC)c4ccccn4)ccc3n2C)cc1`, the “activity change, negative = cytotoxic” value falls from -2.59% [at 35.3 µM] to -13.1% [at 35.3 µM].

Compared with `CC1(c2ccccc2)OC(C(=O)O)=CC1=O` (configuration not stated), `C#CCN(C)CCCOc1ccc(Cl)cc1Cl` is lower in “activity change, negative = cytotoxic” value: 1.76% [at 35.3 µM] for the first, -15.3% [at 35.3 µM] for the second.

Compared with `C#Cc1cccc(Nc2ncnc3cc(OCCOC)c(OCCOC)cc23)c1`, `COc1cc(C(=O)OCCCN2CCCN(CCCOC(=O)c3cc(OC)c(OC)c(OC)c3)CC2)cc(OC)c1OC` is lower in “activity change, negative = cytotoxic” value: -4.73% [at 35.3 µM] for the first, -6.95% [at 35.3 µM] for the second.

For `Nc1ncn([C@H]2C[C@H](O)[C@@H](CO)O2)c(=O)n1`, the “activity change, negative = cytotoxic” value was 1.22% [at 35.3 µM].
